# PubChem BioAssay
# Entries with a potency or affinity are not part of this list. The source made the active and inactive calls. No cut-off is given here; in the data, nearly all actives have IC50 up to about 0.91 µM.
# Molecular target: Calcium-dependent protein kinase 4 (Plasmodium falciparum (isolate 3D7)) (UniProt Q8IBS5)
# Test: PfCDPK4 kinase inhibitors, biochemical, TCAMS library (AID 1159588)
# Details: recombinant PfCDPK4, Kinase-Glo ATP depletion luminescence
# Calcium-dependent protein kinase 4 (Plasmodium falciparum (isolate 3D7)), sequence (Q8IBS5 whole entry, looked up): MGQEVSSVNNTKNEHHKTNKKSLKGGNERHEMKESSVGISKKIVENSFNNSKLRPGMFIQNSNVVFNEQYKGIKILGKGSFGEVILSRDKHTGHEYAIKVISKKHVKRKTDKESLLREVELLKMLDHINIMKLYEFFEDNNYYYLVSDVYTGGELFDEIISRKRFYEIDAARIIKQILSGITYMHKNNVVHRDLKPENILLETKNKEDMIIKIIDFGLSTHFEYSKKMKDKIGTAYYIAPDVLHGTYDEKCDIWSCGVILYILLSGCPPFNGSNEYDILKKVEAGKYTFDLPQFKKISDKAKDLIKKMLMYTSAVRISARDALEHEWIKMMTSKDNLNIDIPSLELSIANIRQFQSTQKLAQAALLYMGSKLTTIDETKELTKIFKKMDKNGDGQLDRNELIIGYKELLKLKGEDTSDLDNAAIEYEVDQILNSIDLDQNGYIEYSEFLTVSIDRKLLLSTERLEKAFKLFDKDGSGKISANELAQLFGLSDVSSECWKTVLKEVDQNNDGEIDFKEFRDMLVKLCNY
row,Structure (SMILES),outcome
1,C=CCN1C(=O)C(=Cc2cc(Br)ccc2O)SC1=Nc1ccccc1,inactive
2,O=C(Nc1ccc(F)cc1)NC1CCN(c2ccnc3cc(Cl)ccc23)C1 (stereo not given),inactive
3,CC(C)c1ccc(CN2CCC(NC(=O)c3ccc(-c4cccc(F)c4)s3)CC2)cc1,inactive
4,O=C(Nc1ccc(OC2CCN(Cc3ccccc3)C2)c(Cl)c1)c1ccco1 (stereo not given),inactive
5,CN1CCN(Cc2cccc(-c3cc4nccc(Nc5ccc(Oc6ccccc6)cc5)c4cc3Cl)c2)CC1,inactive
6,COc1ccc(CC(=O)NC(CCCN2CCC(c3ccccc3)CC2)c2ccc(Cl)c(Cl)c2)cc1OC (stereo not given),inactive
7,NC1CCN(Cc2cccc(-c3cccc(-c4nc5ccccc5[nH]4)c3)c2)C1 (stereo not given),inactive
8,COc1c(Br)cc(Br)cc1C(C)=O,inactive
9,N[C@@H](CCNC1CCN(c2cccc(C(F)(F)F)c2)CC1)Cc1ccc(F)c(F)c1,inactive
10,COc1ccc(CN2CCCN(Cc3cccc(NC(=O)c4ccc(Cl)c(Cl)c4)c3)CC2)cc1,inactive
11,CN(C)CCOc1cc(O)c2c(c1)OC(C)(C)C=C2c1cccs1,inactive
12,COc1nc(-n2ccc(=N)cc2)nc2ccccc12,inactive
13,CCC(C)C(COC(=O)c1cc(OC)c(OC)c(OC)c1)N(C)CCN(C)C(COC(=O)c1cc(OC)c(OC)c(OC)c1)C(C)CC (stereo not given),inactive
14,CSc1ccc(C=CC(=O)NC(=O)c2ccccc2O)cc1,inactive
15,O=C(N[C@@H](CC1CCCCC1)C(=O)NCc1cccc2ccccc12)c1ccc(O)c(-c2ccc(Cl)c(Cl)c2)c1,inactive
16,Cc1ccc(C(C)C)c(Oc2cnc(NC(CO)c3ccccc3)nc2N)c1 (stereo not given),inactive
17,CS(=O)(=O)CCNCc1nc(-c2ccc3c(=O)[nH]cnc3c2)cs1,inactive
18,CN1CCN(c2cccc(-c3nnc(-c4ccc(OCC(=O)NCc5ccc(C(F)(F)F)cc5)c([N+](=O)[O-])c4)o3)c2)CC1,inactive
19,COC(=O)c1sc2ccccc2c1NC(=O)c1ccc(C)c(C)c1,inactive
20,c1ccc(CN2CCN(c3cc(-c4cncc(-c5ccccc5)c4)nc(-c4ccccc4)n3)CC2)cc1,inactive
21,CCC(C)CN1CCN(c2ccc(NC(=O)c3cccs3)cc2)CC1C (stereo not given),inactive
22,COc1ccc2nc3cc(Cl)ccc3c(Nc3ccc(O)c(CN4CC5CCC(CC5)C4)c3)c2c1,inactive
23,CC(C)(O)CC(C)(C)c1cc(Cl)ccc1O,inactive
24,COc1ccc(NS(=O)(=O)c2ccc(C(=O)Nc3ccc(OC(F)(F)F)cc3)cc2)cc1N1CCN(CC2CC2)CC1,inactive
25,COc1ccc2nccc([C@@H](O)CN3CCC(NC(=O)c4cc5cccnc5[nH]4)CC3)c2c1,inactive
